Test results: PubChem BioAssay (NCI)
This is part of a sample that, as a whole, favours compounds with a hit. Of some 83,000 tested, about 20% had one in any assay.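 Results are percent growth after 48 hours of single-concentration exposure. 100 means growth as in untreated cells, lower positive values show inhibition; negative values down to -100 show cell death.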 Values without a mark were called inactive. Calls of active or inactive are those of the source. How the source made its calls: active means growth percent below 10; inactive means the rest.

System: HL-60(TB) leukemia
Assay: NCI-60 one-dose screen, 48 h (100 = growth as untreated, 0 = no growth, -100 = all killed)
Settings: 10 µM unless noted

Structure (SMILES)	growth
COC(=O)CSc1ccc(Cl)cc1	83.8%
COc1ccc2c(c1)CC[C@@H]1[C@@H]2CC[C@]2(C)c3c(cc(C#N)c4c3sc3ccccc34)C[C@@H]12	91.7%
CCCCCCCCCCCCCCCCCCOc1ccccc1CC(=O)OCC[N+]1(C)CCCCC1	-5.08% (active)
NS(=O)(=O)c1ccc(N2CC(c3nc4ccccc4[nH]3)CC2=O)cc1 (stereo unspecified)	99.4%
COc1ncc(-c2ccc3nccc(-c4ccnnc4)c3c2)cc1NS(=O)(=O)c1ccc(F)cc1F	-13.8% (active)
O=C(NN1C(=O)c2cc(C(=O)O)c(C(=O)O)cc2C1=O)c1ccncc1	109%
